Values without a mark were called inactive. No rule for the calls is given here. Where a SMILES comes first, the peptide text is derived from it. The star is where a group is joined. Boc = CC(C)(C)OC(=O)*

This experiment addresses Lethal factor (Bacillus anthracis) (UniProt P15917). Nature of the experiment: Bacillus anthracis lethal factor inhibition, microsphere flow cytometry protease assay, validation at 10 µM (AID 588461). The note with it: multiplex microsphere protease cleavage assay, hits give high values.
For `CC(=O)O[C@]1(C(C)=O)CC[C@H]2[C@@H]3C[C@H](C)C4=CC(=O)CC[C@]4(C)[C@H]3CC[C@@]21C`, the inhibition was -5.5%.

For `CN(C)CCN(Cc1ccc(Cl)cc1)c1ccccn1`, the inhibition was -1.2%.

As for `c1ccc(Nc2cccc3c(Nc4ccccc4)cccc23)cc1`, the inhibition is -25.4%.

Turning to `COc1ccc(/C=C/C(=O)Nc2ccccc2C(=O)O)cc1OC`, the inhibition was -6%. In the case of `Cc1cccc(N(C)C(=S)Oc2ccc3ccccc3c2)c1` it was -4.3%; in that of `COc1ccc(CCNC(=O)CC(c2ccccc2)c2cccc(C)c2O)cc1OC` (stereo not given), 0.1%; in that of `COc1ccc(OC)c(-c2oc3ccccc3c(=O)c2O)c1`, 2.9%. In the case of `Cn1c(=O)c2c(ncn2CC(O)CO)n(C)c1=O` (stereo not given) it was 2%; in that of `NCc1ccccc1COc1ccccc1`, -1.7%; in that of `COc1ccc(NC(=O)C2CSC3c4ccccc4C(=O)N23)cc1` (stereo not given), -3.8%. In the case of `Nc1ccn([C@@H]2O[C@H](CO)[C@@H](O)[C@@H]2O)c(=O)n1` it was -1.8%; in that of `COc1ccc(C(=O)[C@H]2[C@H]3C(=O)N(c4ccccc4)C(=O)[C@H]3C3C=CC=NN32)cc1` (stereo not given in full), -5.1%; in that of `CC(=O)NC(CC(C)C)C(=O)NC(Cc1ccccc1)C(N)=O` (stereo not drawn) (Ac-Leu-Phe-NH2; configuration not given here), -1.4%. Turning to `O=c1c(-c2ccccc2)c(O)c2cccc3c2n1CCC3`, the inhibition is 10.4%. In the case of `O=Cc1ccc(N2CCCCC2)cc1` it was -1.6%; in that of `CC(C)CCC1(CCNC(C)c2cccs2)CCOC(C)(C)C1` (stereo not given), -5.3%. In the case of `COc1ccc(C2NC(C(=O)O)Cc3c2[nH]c2ccccc32)cc1CN1CCN(c2ccc(F)cc2)CC1` (stereo not given) it was 2.2%; in that of `COc1ccc(C(=O)Nc2cccc3cccnc23)cc1OC`, -4.6%; in that of `Cc1ccc(CSCC(=O)NCCCN2CCOCC2)cc1`, 3.8%. In the case of `O=C(CC1(O)C(=O)Nc2ccccc21)c1ccccc1O` (stereo not given) it was -1.4%; in that of `Oc1ccccc1OCCOc1ccccc1OCCOc1ccccc1O`, -0.4%; in that of `C[C@]12CCC(=O)C=C1CC[C@@H]1[C@@H]2[C@@H](O)C[C@@]2(C)[C@H]1CC[C@]2(O)C(=O)CO`, -10.2%. For `CSc1ccc(CN2CCN(CCC(C)C)C(CCO)C2)cc1` (stereo not given), the inhibition was -3.3%. The same measure for `COc1ccc2c(c1)[N+](C)(C)C(C)(C)C=C2C`: 1.6%; for `COc1cc2c(cc1OC)C1(CCCC1)CNC2c1cccc([N+](=O)[O-])c1` (stereo not given): -9.4%; for `Cc1ccc(C(=O)NC(=S)NCCCN2CCOCC2)cc1`: 6.1%. The same measure for `Nc1nc2ccc(OC(F)(F)F)cc2s1`: 1.8%; for `OCC1CCN(Cc2cn(Cc3ccccc3)nc2-c2cc3ccccc3o2)CC1`: -0.9%. In the case of `COc1cc(Cl)cc2c1Sc1ccccc1/C2=C/CCN(C)C` it was -16.6%; in that of `C[C@@H]1C[C@H]2[C@@H]3CCC4=CC(=O)C=C[C@]4(C)[C@@]3(F)[C@@H](O)C[C@]2(C)[C@H]1C(=O)CO`, 7.4%. Regarding `CC(C)(C)OC(=O)N1CCCC1C(=O)NC(Cc1ccccc1)C(=O)O` (stereo not drawn) (Boc-Pro-Phe-OH; configuration not given here), the inhibition was -0.3%. In the case of `Cc1ccccc1C(=O)Nc1ccccc1C(=O)NCC(C)C` it was 1.2%; in that of `C=CCC1(O)C(=O)N2C(=C1C(=O)N1CCOCC1)c1ccccc1CC2(C)C` (stereo not given), 5.7%; in that of `C=CCc1ccc(OCC(O)COc2ccc(CC=C)cc2OC)c(OC)c1`, -6.2%.

On to `CC[C@]1(O)CC2CN(CCc3c([nH]c4ccccc34)[C@@](C(=O)OC)(c3cc4c(cc3OC)N(C=O)[C@H]3[C@@](O)(C(=O)OC)[C@H](OC(C)=O)[C@]5(CC)C=CCN6CC[C@]43[C@@H]65)C2)C1` (stereo not given in full), for which the inhibition was -12.5%. Consider `C[C@]12CC[C@H]3[C@@H](CCC4=CC(=O)CC[C@@]43C)[C@@H]1CC[C@@H]2C(=O)CO`, for which the inhibition was -10%.

For `CCc1cccc(OC2OC(CO)C(O)C(O)C2NC(C)=O)c1` (stereo not given), the inhibition was -4.6%. In the case of `CC(C)CCOCC(=O)Nc1cccc(C(=O)O)c1` it was -0.3%; in that of `COCCn1c(SCCOc2ccccc2)nc2ccccc2c1=O`, -1.1%; in that of `O=C(Cc1ccccc1)NCC(=O)OCC(=O)c1ccccc1Cl`, -9.6%.

For the origin of these results see PubChem BioAssay.
